Screening data as filed in PubChem BioAssay.
Most compounds without a hit are left out; they make up all but 19% or so of the library.
Shiga toxin inh: inhibitors of Shiga toxin in Vero cells; inhibition, % at 38.7 µM; actives 9.2% (n = 290,000); Vero cells, Shiga toxin protein synthesis inhibition reporter; in the data active = inhibition mostly above about 28%, no sharp cut-off; inactive = mostly below about 43%
CHX counter: counter-screen hit for Shiga toxin inhibitors, cycloheximide; cell reporter, cycloheximide protein synthesis inhibition counterscreen; max response, %; actives 12% (n = 300,000); AID 2314; in the data active = max response mostly above about 13%, no sharp cut-off; inactive = mostly below about 14%; also: read at 38.3 µM for the half of the compounds with a filed dose
Pf growth 96h: inhibits malaria parasite growth, 96 h | P. falciparum luciferase reporter growth, 96 h | Potency, µM (top dose mostly 28.7 µM), hits mostly inhibitors | actives 6.9% (n = 320,000)
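P. falciparum expressing integrated firefly luciferase, in erythrocytes at 2% hematocrit, 0.05% parasitemia, incubated with compounds 96 h at 37 C, 5% CO2. Growth inhibition read as loss of luminescence; two-generation exposure targets delayed-death apicoplast inhibitors.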
LASV entry inh: Lassa virus entry inhibition. Lassa virus pseudotype entry inhibition, cell reporter. Potency, µM (series often up to 37.9 µM), hits mostly inhibitors. actives 1.2% (n = 300,000); calls by dose curve; tested in HEK293 cells; also: nearly all actives have a fitted effect of over 50% in size
MARV entry inh: blocks Marburg virus binding to or entry into cells. actives 1.8% (n = 300,000). AID 540276. Marburg virus pseudotyped entry inhibition, cell reporter. Potency, µM (series often up to 37.8 µM), hits mostly inhibitors; calls by dose curve; tested in HEK293 cells
Pf growth 48h: inhibits P. falciparum growth in the first generation, 48 h. P. falciparum luciferase growth in erythrocytes, 48 h. Potency, µM (doses to about 28.7 µM), hits mostly inhibitors. actives 5.9% (n = 310,000)
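Luciferase-expressing P. falciparum in infected erythrocytes (2% hematocrit, 0.1% parasitemia final) in RPMI 1640/0.5% Albumax were exposed to compound for 48 hours at 37 C, 5% CO2; growth read as luminescence.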
Hits are given with their value. Unless noted, calls follow the shape of the dose curve; as a rule, active = well fitted inhibition curve with a large enough effect; inconclusive = small, poorly fitted or top-dose-only effect, or another doubt; inactive = no such curve, though single readings can be large or run the other way.

Screening O=C(CNc1ccc(Br)cc1)Nc1cccc(S(=O)(=O)N2CCCC2)c1 returned Pf growth 96h inactive, LASV entry inh inconclusive, MARV entry inh inactive and Pf growth 48h inactive.
Screening COc1ccc(COC(=O)NNC(=O)c2ccc(OC)cc2)cc1 returned Shiga toxin inh inactive, CHX counter inactive, Pf growth 96h inconclusive, LASV entry inh 1.3µM, MARV entry inh inactive and Pf growth 48h inactive.
Screening N=c1n(Cc2ccc(Cl)cc2)c2ccccc2n1CC(O)COc1ccccc1 (stereo unspecified) returned Shiga toxin inh inactive, CHX counter inactive, Pf growth 96h inactive, LASV entry inh inconclusive, MARV entry inh inconclusive and Pf growth 48h inconclusive.
Screening O=[N+]([O-])c1ccc2nc(/C=C/c3ccc(Cl)cc3)[nH]c2c1 returned Shiga toxin inh 153, CHX counter 60, Pf growth 96h 8.3µM, LASV entry inh inconclusive, MARV entry inh inconclusive and Pf growth 48h 8.3µM.
`COc1cc(-c2nnc(NC(=O)c3ccco3)o2)cc(OC)c1OC` gave Pf growth 96h inconclusive, LASV entry inh inactive, MARV entry inh inactive and Pf growth 48h inactive.
For Cc1cccc(N2CCN(C(=O)CCCn3c(=O)c4cccn4c4cccnc43)CC2)c1C the results were Shiga toxin inh inactive, CHX counter inactive, Pf growth 96h 12µM and Pf growth 48h inconclusive.
For Cn1c(SCC2CCCO2)nnc1-c1ccncc1 (stereo unspecified) the results were Shiga toxin inh inactive, CHX counter inactive, Pf growth 96h inactive, LASV entry inh inactive, MARV entry inh inactive and Pf growth 48h inactive.
`COc1cccc(C2=CC(=O)C[C@H](c3ccc(Cl)cc3)C2)c1` gave Pf growth 96h inconclusive and Pf growth 48h 2.94µM.
`CC(C)C(=O)NCCSc1c[nH]c2ccccc12` gave Shiga toxin inh inactive, CHX counter inactive, Pf growth 96h 11.7µM and Pf growth 48h inactive.
For CCC(=O)Nc1ccc(C(=O)COC(=O)C(CCSC)NC(=O)COc2ccccc2)cc1 (stereo unspecified) the results were Pf growth 96h inactive, LASV entry inh inactive, MARV entry inh inactive and Pf growth 48h inactive.
Screening CCOc1ccccc1NC(=O)Nc1cc(C(=O)O)ccc1C returned Shiga toxin inh inactive, CHX counter inactive, Pf growth 96h inconclusive, LASV entry inh inactive, MARV entry inh inactive and Pf growth 48h inactive.
`C#CCNC(=O)C1=C[C@@H](C2CCCCC2)C[C@@H](OCCCCO)O1` gave Shiga toxin inh inactive, CHX counter 14.5, Pf growth 96h inconclusive and Pf growth 48h inconclusive.
`CC1(C)Cc2cccc(OCC(O)CNCc3ccccn3)c2O1` (stereo unspecified) gave Shiga toxin inh inactive, CHX counter inactive, Pf growth 96h inactive, LASV entry inh inactive, MARV entry inh inconclusive and Pf growth 48h inactive.
For CCOc1ccccc1NC(=O)Cn1nnc(C(=O)Nc2ccc(C)cc2)c1N the results were Shiga toxin inh inactive, CHX counter inactive, Pf growth 96h inconclusive, LASV entry inh inactive, MARV entry inh inactive and Pf growth 48h inactive.
Screening O=C(Nc1ccccc1C(F)(F)F)c1cc2ncc(CCCl)cn2n1 returned Shiga toxin inh 77, CHX counter 23, Pf growth 96h inconclusive, LASV entry inh inconclusive, MARV entry inh inactive and Pf growth 48h inconclusive.
For CCOc1ccc(NC(=O)CN2C(=O)CSC2=O)cc1 the results were Shiga toxin inh 79, CHX counter 15, Pf growth 96h inconclusive, LASV entry inh inactive, MARV entry inh inconclusive and Pf growth 48h inactive.
CCC(C)n1c(/C=C/c2ccccc2)nc2ccccc21 (stereo unspecified) was read as Shiga toxin inh inactive, CHX counter 24.9, Pf growth 96h inconclusive, LASV entry inh inactive, MARV entry inh inactive and Pf growth 48h inconclusive.
For Cc1ccccc1-n1c(Cn2c(=O)sc3ccccc32)nnc1SCC(N)=O the results were Shiga toxin inh inactive, CHX counter inactive, Pf growth 96h inactive, MARV entry inh inactive and Pf growth 48h inactive.
COC(=O)c1ccc(NC(=O)Cn2nc(C)c3ccccc3c2=O)cc1 was read as Shiga toxin inh inactive, CHX counter inactive, Pf growth 96h inconclusive and Pf growth 48h inactive.
For Cc1cc(C)nc(Nc2ccc(N3CCOCC3)cc2)n1 the results were Shiga toxin inh inactive, CHX counter 17.1, LASV entry inh inactive and MARV entry inh inactive.
Screening CN(Cc1cccs1)C(=O)c1cc(S(=O)(=O)N2CCOCC2)ccc1F returned Pf growth 96h inactive and Pf growth 48h inactive.
Screening CC1=NN(c2ccccc2)C(=O)C1N=Nc1ccccc1 (stereo unspecified) returned Shiga toxin inh 109, CHX counter 21, Pf growth 96h inconclusive, LASV entry inh inconclusive, MARV entry inh inactive and Pf growth 48h inactive.
For CCOC(=O)c1c(NC(=O)CSc2nnc(-c3c[nH]c4ccccc34)n2CCOC)sc2c1CCCC2 the results were Shiga toxin inh inactive, CHX counter inactive, Pf growth 96h 9.3µM, LASV entry inh inconclusive, MARV entry inh inactive and Pf growth 48h 7.4µM.
Screening CCOc1ccc(C2CC(=O)c3c([nH]c(C(=O)OC4CCC(C)CC4)c3C)C2)cc1 (stereo unspecified) returned LASV entry inh inactive and MARV entry inh inactive.
For CCOC(=O)C1(Cc2ccccc2C)CCCN(C(=O)c2ccnn2C)C1 (stereo unspecified) the results were Shiga toxin inh inactive, CHX counter inactive, Pf growth 96h inconclusive, LASV entry inh inactive, MARV entry inh inactive and Pf growth 48h inactive.
`CCOc1cc(/C=C(\C#N)C(N)=O)ccc1OS(=O)(=O)c1ccccc1` gave Shiga toxin inh inactive, CHX counter inactive, Pf growth 96h inactive, LASV entry inh inactive, MARV entry inh inactive and Pf growth 48h inactive.
Screening CC1CCN(S(=O)(=O)c2ccc3c(c2)c(=O)c(C(=O)N2CCN(c4cccc(Cl)c4)CC2)cn3C)CC1 returned LASV entry inh inactive and MARV entry inh inactive.
For COc1ccc2c(c1OC)CN1CCc3cc4c(cc3C1C2)OCO4 (stereo unspecified) the results were Shiga toxin inh inactive, CHX counter inactive, Pf growth 96h inconclusive, LASV entry inh inconclusive, MARV entry inh inconclusive and Pf growth 48h inconclusive.
`Cc1nnc(NC(=O)c2cc(-c3ccco3)nc3ccccc23)s1` gave Pf growth 96h inactive and Pf growth 48h inactive.
For OCCN(Cc1ccccc1)CC1CCCCC1 the results were Shiga toxin inh inactive, CHX counter inactive, Pf growth 96h inactive, LASV entry inh inconclusive, MARV entry inh inactive and Pf growth 48h inactive.
COc1cc2c(cc1OC)CN(C(=O)NS(=O)(=O)c1ccc(C)cc1)CC2 was read as Shiga toxin inh inactive, CHX counter inactive, Pf growth 96h inactive, LASV entry inh inactive, MARV entry inh inactive and Pf growth 48h inconclusive.
For O=C(NC(=S)N1CCN(c2ccccc2)CC1)c1ccco1 the results were LASV entry inh inactive and MARV entry inh inactive.
